# According to the OligoGym collection:
# Molecular target: C20orf54
# Experiment: pooled miR-30 sensor sort-seq; sequence = guide strand
# Conditions: shRNA
# Note: reference of the scale not given here.
row,Sequence,sensor-assay potency score (higher = more potent)
1,TTGACGTAACTGAGGCAGCCGC,-1.38
2,TTACTCTCCAACTAGTGGGCTT,-0.23
3,TTATCTGCTTGTCTTGTAGAAG,-1.04
4,TGAAGAGGTGCAGTCCACCAGG,-0.698
5,TATCTCAGTGACATTGACGCAG,0.229
6,TATCGTTATCTGCTTGTCTTGT,0.0273
7,TTTCTCCTCTAGATACCCCTGG,0.0398
8,TCAGTGACATTGACGCAGGTAG,-0.422

# Molecular target: C21orf70
# Experiment: as above
# Conditions: shRNA
row,Sequence,sensor-assay potency score (higher = more potent)
1,TTGCTCACGCCTCAGCTTCATT,-1.27
2,TTTTCTGCAACCATTGCTCACG,-0.501
3,TTCGATTTTCTGCAACCATTGC,-1.09
4,ATTTTCTGCAACCATTGCTCAC,-1.16
5,TCTTCCAGCTGCATCTGCCGGG,-0.496
6,TTCTTGGGCAAAACGGTCTTGG,-0.889
7,TTTTATGGCTTCGATTTTCTGC,-0.59
8,TTGAGCCCCACAACCGACCAGA,-0.652
9,TTCTGCACCAAGGCGCTGGGGT,-0.84
10,TTGGTGTTGATGAACGCCCAGT,-0.833
11,TTTATTGAGCCCCACAACCGAC,-1.2
12,TCCAGCTTCTGCACCAAGGCGC,-0.982

# Molecular target: C2orf55
# Experiment: as above
# Conditions: shRNA
row,Sequence,sensor-assay potency score (higher = more potent)
1,TTTCTTTCTGGCAAGTTCCATC,-0.776
2,TTTCTGGCAAGTTCCATCCAGG,-0.596
3,TTTGTTTGCCACAATACACTGG,-0.196
4,TTTTTGGAAACAGTCTATGAAT,-1.5
5,TTATTTTTGGAAACAGTCTATG,-0.924
6,TTATCCTCTTTGTTTTGCCTGG,-0.575
7,TTTGCCACAATACACTGGCAGT,-1.43
8,TTGTTTGCCACAATACACTGGC,0.782
9,TTAGATTTTTTCTTTCCTGTGC,0.654
10,TTGATGATAAAATCAATCTTTA,-0.855
11,ATTATTTTTGGAAACAGTCTAT,-0.496
12,TTGAATTTAGATTTTTTCTTTC,-0.493

# Molecular target: C2orf57
# Experiment: as above
# Conditions: shRNA
row,Sequence,sensor-assay potency score (higher = more potent)
1,TCTCTCAGGAACACTCGCCATT,-1.27
2,TTCTGGAACAACTGCACTCTTG,-1.11
3,TTCTCCTCAGCAGACTTGGTGG,-0.95
4,TTGTCCTTGCGTCTTGAACCTG,-1.12
5,TGTCCTTGCGTCTTGAACCTGC,0.175
6,ATTTGTGACATCTTGTCTTTAC,-1.19
7,TAGACCTGCTGTCATCCACGTT,-1.17
8,AACAACTGCACTCTTGTCTTTG,-0.961
